Molecules are shown by their SMILES. Results with a measured potency or affinity are listed apart. Active and inactive are the calls of the source. How the calls were made is not given here.

The values below come from PubChem BioAssay AID743048 (Broad Institute, 2013).

The target in the experiment is Paired box protein Pax-2 (Homo sapiens) (UniProt Q02962). The experiment is described as follows: PAX2 cell-based inhibition, dose response, selectivity assay for PAX8 inhibitor project, plate reader, dry powder samples (AID 743048). Conditions: Pax2 cell-based reporter; series mostly up to 50 µM.
Chain of Paired box protein Pax-2 (Homo sapiens) (Q02962 whole entry, looked up): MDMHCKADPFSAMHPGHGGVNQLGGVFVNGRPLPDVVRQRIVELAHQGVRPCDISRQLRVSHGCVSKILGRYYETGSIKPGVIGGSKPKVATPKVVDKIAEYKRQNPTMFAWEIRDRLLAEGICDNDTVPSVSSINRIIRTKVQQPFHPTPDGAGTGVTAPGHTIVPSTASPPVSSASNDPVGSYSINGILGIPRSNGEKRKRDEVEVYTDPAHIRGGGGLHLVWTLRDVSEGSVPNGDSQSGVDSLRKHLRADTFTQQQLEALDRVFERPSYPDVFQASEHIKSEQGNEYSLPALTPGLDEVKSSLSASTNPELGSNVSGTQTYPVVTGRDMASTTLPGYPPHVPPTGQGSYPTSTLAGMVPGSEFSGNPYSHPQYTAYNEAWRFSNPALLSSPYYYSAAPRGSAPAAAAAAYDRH
Turning to `O=C(CCCN1C(=O)/C(=C\c2cccc(Br)c2)SC1=S)Nc1cccnc1`, the outcome was inactive.
Consider `O=C(CCCN1C(=O)/C(=C\c2cccc(Br)c2)SC1=S)Nc1ccccn1`, for which the outcome was inactive.
As to `NS(=O)(=O)c1ccc(CCN2C(=O)/C(=C\c3ccc(Cl)cc3)SC2=S)cc1`, the molecule was classed as inactive.
As for `N#C[C@@H]1[C@@H](c2ccc(-c3cccc(F)c3)cc2)[C@H](CO)N1C(=O)NC1CCCC1`, the call was inactive.
For `N#C[C@H]1N[C@H](CO)[C@@H]1c1ccc(C#Cc2ccccc2F)cc1`, the result was inactive.
Take `COc1ccc(-c2cc(C(F)(F)F)nc(S(=O)(=O)CCCC(=O)Nc3cc(C)on3)n2)cc1OC`: the molecule was classed as inactive.
As to `CN(C[C@H]1N[C@@H](CO)[C@@H]1c1ccc(C2=CCCC2)cc1)C(=O)c1ccc(F)cc1`, the outcome was inactive.
In the case of `C[C@@H]1CN([C@H](C)CO)C(=O)CCCn2cc(nn2)CO[C@H]1CN(C)C(=O)Nc1ccc(-c2cccs2)cc1`, the outcome was inactive.
To `O=C1/C(=C/c2cccc(Br)c2)SC(=S)N1CCC(=O)N(CCO)c1ccccc1` belongs “inactive”; to `CN(C[C@H]1N[C@@H](CO)[C@@H]1c1ccc(C2=CCCC2)cc1)C(=O)c1cccc(F)c1`, “inactive”; to `CN(C[C@H]1N[C@@H](CO)[C@@H]1c1ccc(C2=CCCC2)cc1)C(=O)c1ccncc1`, “inactive”.
The entry for `CC1(C)CC(=O)c2sc(NC(=O)CCS(=O)(=O)c3ccccc3)nc2C1` is “inactive”; for `Cc1ccc(-c2csc(NC3OC(=O)c4ccccc43)n2)cc1` (stereo not drawn) it is “inactive”; for `COc1cccc2sc(N(CCCN(C)C)C(=O)CCS(=O)(=O)c3ccccc3)nc12` it is “inactive”.
As for `O=C(CCS(=O)(=O)c1ccccc1)Nc1nc2ccc(F)cc2s1`, the outcome was inactive.
Turning to `C[C@H]1CN([C@@H](C)CO)C(=O)CCCn2nncc2CO[C@@H]1CN(C)C(=O)Nc1ccc(-c2cccs2)cc1`, the outcome was inactive.
As for `CC(C)c1cc(C(=O)OCC(=O)N2CCN(C(=O)c3ccco3)CC2)c(O)c(C(C)C)c1`, the outcome was inactive.
The entry for `CC(=O)Nc1ccc(NC(=O)c2nc(S(=O)(=O)Cc3ccccc3)ncc2Cl)cc1` is “inactive”.
